High-throughput results: PubChem BioAssay, The Scripps Research Institute Molecular Screening Center
In the library only some 4.8% were active in any assay of this set; here they are far more common.
hcDAF12 agonist = activates DAF-12 receptor from parasite H. contortus; HEK293 hcDAF-12 lit1-tk-luc reporter, luminescence; 0% DMSO, 100% Δ7-dafachronic acid; activation, % at 6.8 µM; 370,000 tested, 1.4% active; AID 652067;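 active = activation above the mean of all tested compounds plus 3 SD, cut at about 5.5% in these data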;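 also: 100% = response to 3 µM Δ7-dafachronic acid high control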
DAX1 inh-1 = inhibitors of human orphan nuclear receptor DAX1 (NR0B1); P51843; HEK293 Gal4-DAX1 luciferase reporter, luminescence; inhibition, % at 6.75 µM; 340,000 tested, 0.99% active; AID 504766;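 active = inhibition above the mean over all tested compounds plus 3 SD, cut at about 4.2% in these data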;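 also: 0% = DAX1-transfected cells with DMSO and 100% = empty-vector control cells with DMSO; inhibition shows as a rise in luminescence from relieved DAX1 repression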
Target sequence (P51843 207-470 limits assumed): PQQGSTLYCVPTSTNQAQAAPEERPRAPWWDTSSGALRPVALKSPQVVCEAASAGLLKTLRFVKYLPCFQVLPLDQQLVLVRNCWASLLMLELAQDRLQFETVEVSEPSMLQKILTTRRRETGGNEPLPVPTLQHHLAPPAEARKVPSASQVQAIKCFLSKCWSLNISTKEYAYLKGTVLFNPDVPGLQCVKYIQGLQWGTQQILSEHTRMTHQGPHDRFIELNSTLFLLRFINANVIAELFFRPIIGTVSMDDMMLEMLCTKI
SMARCA2 activ = SMARCA2 function activation, primary screen. AID 652017. 370,000 tested, 1% active. MG213 cells, MMTV-luciferase reporter, dexamethasone, overnight. activation, % at 9.1 µM; in the data active = activation above about 7.8%;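 also: 0% = vehicle wells and 100% = reference activator wells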
DAX1 inh-2 = blocks DAX1 repression of SF-1 activated StAR promoter | inhibition, % at 6.8 µM | 370,000 tested, 1.1% active | HEK293T StAR-luciferase reporter, SF-1/DAX-1 repression relief;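 active = inhibition above the mean over all tested compounds plus 3 SD, cut at about 3.6% in these data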;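 also: 0% = DAX-1 cells with DMSO and 100% = cells lacking DAX-1 with DMSO; higher inhibition means more luminescence from relief of DAX-1 repression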
ssDAF-12 act = activators of S. stercoralis DAF-12 nuclear receptor | activation, % at 6.8 µM | HEK293 ssDAF-12/GRIP1 lit1-tk-luc reporter, luminescence; % of 3 µM dafachronic acid response | 370,000 tested, 1% active | AID 652126;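 active = activation above the mean over all tested compounds plus 3 SD, cut at about 0.9% in these data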;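 also: 0% = DMSO-only wells and 100% = 3 µM delta7-dafachronic acid wells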
hgDAF12 agonist = activates the H. glycines DAF-12 receptor ligand-binding domain; HEK293 GAL4-hgDAF12 UAS-luciferase reporter, agonist luminescence; normalized to butyrate control; activation, % at 6.8 µM; 370,000 tested, 1.8% active; AID 687014;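 active = activation above a cutoff set at the mean of all screened compounds plus 3 SD, cut at about 10% in these data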;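 also: 0% = DMSO wells and 100% = sodium butyrate wells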
Active calls of the source: *; / = no result given; ! = not confirmed by another sample.

SMILES | hcDAF12 agonist | DAX1 inh-1 | SMARCA2 activ | DAX1 inh-2 | ssDAF-12 act | hgDAF12 agonist
O=C(Nc1nccs1)c1ccc(N2C(=O)[C@@H]3[C@H](C2=O)[C@H]2C=C[C@@H]3C2)cc1 | 2 | 4.5* | 1 | 3 | -1 | 12*
S=C(Nc1ccc(Br)cc1Cl)N1CCCC1 | 2 | 1 | 5 | 4.1* | 0 | 7
O=C(Nc1ccccc1F)c1ccc2ncsc2c1 | 1 | 0 | 5 | 0 | 0 | 13*
COc1cccc(C2c3[nH]c4ccccc4c3C[C@H]3C(=O)N(c4ccccc4C(=O)NCCCN4CCOCC4)C(=O)N23)c1 (stereo partly specified) | 5.7* | -1 | 2 | -1 | -1 | -1
COc1ccc(-c2nc3ccc([N+](=O)[O-])cc3[nH]2)cc1 | 6.3* | 2 | 3 | 4.5* | 1.8* | 19*
Cc1n[nH]c(C)c1CCC(=O)N/N=C/c1c(C)[nH]c2ccccc12 | 4 | 6.2* | -2 | 0 | -1 | 1
COc1ccc(N(CC(=O)N/N=C(\C)c2ccc(C)cc2)S(=O)(=O)c2ccccc2)cc1 | -1 | 1 | 3 | 0 | -1 | 2
C[C@@H]1CN(Cc2nc(-c3cccs3)no2)C[C@H](C)O1 | 0 | 9.4* | -2 | 1 | 0 | 2
COC(=O)[C@]12C[C@H](CC(=O)N3CCN(C(=O)c4ccco4)CC3)C(=O)N(Cc3ccco3)C1=C[C@H](C(C)C)O[C@@H]2C1CC1 | -2 | / | -1 | -1 | -1 | -3
Cc1ccccc1CNC(=O)c1cccc2c1C(=O)N(Cc1cccnc1)C2 | -2 | / | -5 | -1 | -1 | -3
Cc1onc(-c2ccccc2)c1C(=O)OCC(=O)c1ccc(F)cc1 | -1 | 4 | -3 | -1 | 3.5* | 3
Cc1cc(NC(=O)NC(=O)c2ccc(F)cc2F)n[nH]1 | 3 | 0 | 5 | 3 | 0 | 11*
Cc1sc(N/N=C/c2ccco2)nc1-c1ccccc1 | 3 | -1 | 1 | 0 | 1.4* | 5
O=C(CCN1C(=O)/C(=C/c2ccccc2)SC1=S)NNC(=O)c1cccnc1 | 1 | 0 | -3 | 1 | -1 | 4
CCOc1ccc(S(=O)(=O)N2CC(=O)Nc3ccccc32)cc1 | -2 | 3 | -2 | 0 | -1 | 3
COc1ccc2[nH]cc(C(C)c3ccccc3O)c2c1 (stereo unspecified) | 1 | / | -1 | -2 | -1 | 2
COc1cccc(-c2cnc3c(NC=O)cc(-c4ccccc4)cn23)c1 | -2 | / | 4 | -3 | 0 | 3
CCC(=NCc1ccccc1)c1c(C(F)(F)F)[nH]n(-c2nc3ccccc3s2)c1=O | 0 | -1 | 2 | 1 | -1 | 4
Cc1nn(-c2ccc(Cl)cc2)c(N)c1C(O)(CSc1nccn1C)C(F)(F)F (stereo unspecified) | 2 | 0 | 0 | 0 | 1.0* | 7
CC(NCCc1ccc(S(N)(=O)=O)cc1)C(=O)NCCc1ccc(F)cc1 (stereo unspecified) | -1 | 5.1* | -1 | 0 | -1 | -1
CCc1cc2c(nc1CC)CCCN2CCOC | -1 | / | 2 | -1 | -1 | 0
O=C1C(c2ccccc2)=NCCN1C(c1ccc(F)cc1)c1nc2ccccc2[nH]1 (stereo unspecified) | 6.1* | / | 5 | 0 | 0 | 2
CSc1nsc(/C=C/Nc2ccc(C)cc2)c1C#N | 6.5* | 0 | 1 | -1 | 2.4* | 1
O=C(Nc1ccc(CN2CCCCC2)cc1)c1cccc(F)c1 | 2 | 0 | -1 | 1 | -2 | 5
CC(C)(C)OC(=O)NCc1ccc(NC(=O)c2nc[nH]c2C(=O)Nc2cc(Br)ccc2F)cc1 | -1 | / | 0 | 1 | 1.1* | 3
SMILES | hcDAF12 agonist | DAX1 inh-1 | SMARCA2 activ | DAX1 inh-2 | ssDAF-12 act | hgDAF12 agonist
O=C/C(=C\Nc1ccccn1)c1nc2ccccc2o1 | 5.8* | 1 | 2 | 0 | 0 | 3
COc1cccc(/C=N/Nc2ccc(C(=O)O)cc2)c1O | -6 | -8 | -7 | -4 | -3 | -17
COc1cccc(CNC(=O)CNC(=O)N2CC(=O)Nc3ccccc32)c1 | -1 | 1 | -1 | 3.7* | -1 | 1
O=C(COc1ccc(S(=O)(=O)N2CCCC2)cc1)NCc1ccco1 | / | 2 | / | / | / | /
O=[N+]([O-])c1ccc2c(c1)CCCO[C@]21O[C@H](CCO)C[C@H](O)[C@H]1O | -1 | / | -5 | 1 | -1 | -2
CC(=O)N=c1c(C#N)cc2c(=O)n3ccccc3nc2n1Cc1ccccc1 | 0 | 0 | 8.3* | 0 | -1 | 0
COc1cccc(/C=N/NC(=O)CSCC(=O)Nc2ccccc2)c1O | -2 | 0 | -4 | -1 | -2 | -8
CCOc1ccc(-n2c(=O)c3ccccc3c3ccccc3c2=O)cc1 | 0 | 4.9* | -3 | 0 | -1 | 0
Cc1ccc(C2C(=O)N(C3CCCC3)CC(=O)N2C2CCCCC2)cc1 (stereo unspecified) | -1 | 0 | -1 | -1 | -1 | -2
CCOc1ccc(-n2c(SCC(=O)Nc3ccc4cn[nH]c4c3)nnc2-c2ccncc2)cc1 | -2 | / | -4 | -1 | -1 | 4
Cc1ccc(C(=O)Nc2nc(=O)[nH]s2)cc1 | 0 | 4.4*! | 2 | 0 | -1 | 1
Cc1cc(NC(=O)CSc2n[nH]c(N)n2)no1 | 0 | 0 | 2 | 4.3* | -1 | 0
CC(=O)C(Sc1nn(C)c(=S)s1)C(=O)Nc1ccccc1 (stereo unspecified) | 2 | 1 | 1 | 2 | 1.0* | 6
O=C(CSc1ccc2nnc(CCNC(=O)c3ccccc3)n2n1)NCc1ccco1 | -1 | 0 | -2 | 3.9* | 0 | -1
Cc1occc1C(=O)NNC(=S)Nc1ccccc1C(F)(F)F | 5 | 4 | 2 | 2 | 0 | 13*
COc1ccc2[nH]c3c(c2c1)CCN[C@]31C(=O)N(C)c2ccc(Br)cc21 | 4 | / | 1 | -1 | 1.1* | -2
COC(=O)[C@]12C[C@H](CC(=O)N3CCCC3)C(=O)N(CCc3ccc(OC)c(OC)c3)C1=C[C@H](COCc1ccccc1)O[C@@H]2C | -2 | / | -1 | -1 | -1 | -2
CCCc1nc2ccc(C(=O)OC)cn2c1Cc1ccccc1OC | 0 | / | -4 | 4.2* | 0 | 1
COc1ccc(OC)c(Nc2nc(=O)c3cccnc3s2)c1 | / | 1 | / | / | / | /
CC(=O)OCC(=O)c1c[nH]c2ccccc12 | 5 | 2 | 0 | 0 | 1.1* | 2
O=C(NN=Cc1cccc(OCc2ccccc2)c1)c1cc(-c2ccc(Cl)cc2)n[nH]1 | -1 | / | -2 | 0 | -1 | 3
O=c1c(-c2cccnc2)nc2ccccc2n1C(c1ccccn1)c1nc2ccccc2[nH]1 (stereo unspecified) | 1 | / | -6 | 0 | -1 | -1
